From PubChem BioAssay (NCATS)
Inconclusive results are not listed. Entries that show only a call come without a potency. Activity calls are given as the source filed them. Calls follow the shape of the dose curve; as a rule, active = well fitted inhibition curve with a large enough effect; inconclusive = small, poorly fitted or top-dose-only effect; inactive = flat fitted curve, though single readings scatter. Non-standard residues stand in square brackets, D forms with d. Residues, ends and D or L forms follow the SMILES beside them. *: point of attachment. Nva = CCC[C@H](N)C(=O)O; Cbz = O=C(OCc1ccccc1)*

The compounds below were run on Zika virus NS2B-NS3 protease (assay: Primary screen GU AMC qHTS for Zika virus inhibitors (AID 1347154; also: nearly all actives have a fitted effect of over 70% in size)). Details: Zika NS2B-NS3 unlinked protease, AMC fluorogenic substrate; series mostly up to 54.1 µM.
Outline: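 Unlinked Zika NS2B hydrophilic domain/NS3 protease domain noncovalent complex (25 nM final) in 10 mM Tris-HCl pH 8.0, 0.01% Tween 20, with AMC peptide substrate. Fluorescence (ex 340, em 450 nm) change over 15 min, room temperature; percent inhibition fitted to 4-parameter Hill equation.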

| Compound | Potency | activity change, negative = inhibition |
| --- | --- | --- |
| CC(=O)SCC(Cc1ccccc1)C(=O)NCC(=O)OCc1ccccc1 (stereo not given) | inactive | – |
| COC(=O)[C@H](CCCN=C(N)N)NS(=O)(=O)c1ccc(C)cc1 | inactive | – |
| CCCNC(=O)[C@H]1O[C@H]1C(=O)N[C@H](C(=O)N1CCC[C@@H]1C(=O)OC)C(C)CC (stereo not given in full) | inactive | – |
| C[C@H](CCC(=O)O)[C@H]1CC[C@H]2[C@@H]3[C@H](O)C[C@@H]4C[C@H](O)CC[C@]4(C)[C@@H]3CC[C@]12C | inactive | – |
| CC(C)(O)CC[C@@H](O)[C@](C)(O)[C@H]1CC[C@@]2(O)C3=CC(=O)[C@@H]4C[C@@H](O)[C@@H](O)C[C@]4(C)[C@@H]3CC[C@]12C | inactive | – |
| Cc1cnn(C)c1C(=O)Nc1cc(Nc2ccc3c(C=Cc4ccccn4)n[nH]c3c2)ccc1F | inactive | – |
| CCC(C=C[C@@H]1OC(=O)C=C[C@H]1C)=C[C@H](C)CC=CC(C)=C[C@@H](C)C(=O)[C@@H](C)[C@H](O)[C@@H](C)CC(C)=CC(=O)O | – | 23.8% [at 2.16 µM] (inactive) |
| COc1ccc2c(c1OC)C(=O)OC2[C@H]1c2c(cc3c(c2OC)OCO3)CCN1C (stereo not given in full) | inactive | – |
| C=C[C@@H]1CN2CCC1C[C@H]2[C@H](O)c1ccnc2ccc(OC)cc12 (stereo not given in full) | inactive | – |
| Nc1nc(=O)n([C@H]2C[C@H](O)[C@@H](CO)O2)cc1F | inactive | – |
| CS[C@H]1SC[C@@H]2C(=O)N(C)[C@H](C(C)C)C(=O)OC[C@H](NC(=O)c3cnc4ccccc4n3)C(=O)N[C@H](C)C(=O)N(C)[C@@H]1C(=O)N(C)[C@H](C(C)C)C(=O)OC[C@H](NC(=O)c1cnc3ccccc3n1)C(=O)N[C@H](C)C(=O)N2C | inactive | – |
| NC(=O)c1cccc(-c2cccc(OC(=O)NC3CCCCC3)c2)c1 | inactive | – |
| CCN(C(=O)c1c(O)c2c(Cl)cccc2n(C)c1=O)c1ccccc1 | inactive | – |
| CC(=O)NC(CS)C(=O)O (stereo not given) | inactive | – |
| C=CC(=O)N1CCc2ccc(-n3c(=O)ccc4cnc5ccc(-c6cnn(C)c6)cc5c43)cc21 | inactive | – |
| CON=C(C(=O)N[C@@H]1C(=O)N2C(C(=O)O)=C(Cn3ccc(=N)n3CCO)CS[C@H]12)c1csc(N)n1 | inactive | – |
| Cc1cc(O)c2c(c1)C(=O)c1cccc(O)c1C2=O | inactive | – |
| COc1cccc2c1C(=O)c1c(O)c3c(c(O)c1C2=O)C[C@@](O)(C(=O)CO)C[C@H]3O[C@H]1C[C@H](N)[C@H](O)[C@H](C)O1 | inactive | – |

| Compound | Potency | activity change, negative = inhibition |
| --- | --- | --- |
| CC(C)c1cnn2c(NCc3ccccc3)cc(NCCCCCCN)nc12 | inactive | – |
| CN(C)CC[C@H](c1ccc(Cl)cc1)c1ccccn1 | inactive | – |
| O=C(NC1CC1)c1cccc(-c2ccc3c(NC(=O)C4CC4)n[nH]c3c2)c1 | inactive | – |
| CC(C)OC(=O)[C@H](C)N[P@](=O)(OC[C@H]1O[C@@H](n2ccc(=O)[nH]c2=O)[C@](C)(F)[C@H]1O)Oc1ccccc1 | inactive | – |
| C#C[C@]1(O)CC[C@@H]2[C@@H]3CCc4cc(O)ccc4[C@H]3CC[C@@]21C | inactive | – |
| C[C@@]12C(=O)OC(=O)[C@@]1(C)C1CCC2O1 | inactive | – |
| CC(=O)O[C@@]12CO[C@H]1C[C@H](O)[C@@]1(C)C(=O)[C@H](O)C3=C(C)[C@@H](OC(=O)C(O)[C@@H](NC(=O)OC(C)(C)C)c4ccccc4)C[C@@](O)([C@@H](OC(=O)c4ccccc4)[C@@H]21)C3(C)C (stereo not given in full) | inactive | – |
| C[C@]12C=CC(=O)N[C@@H]1CC[C@H]1[C@H]3CC[C@@H](C(=O)Nc4cc(C(F)(F)F)ccc4C(F)(F)F)[C@@]3(C)CC[C@@H]12 | inactive | – |
| CCC[C@@H](C=O)NC(=O)[C@H](CC(C)C)NC(=O)[C@H](CC(C)C)NC(=O)OCc1ccccc1 (Cbz-Leu-Leu-[Nva]-aldehyde) | inactive | – |
| C[C@H](NCc1ccc(OCc2cccc(F)c2)cc1)C(N)=O | inactive | – |
| Cn1cc(CNCC2CCN(c3ncc(C(=O)NO)cn3)CC2)c2ccccc21 | inactive | – |
| C[C@H](NC(=O)C(C#N)=Cc1cccc(Br)n1)c1ccccc1 | inactive | – |
| OCCN1C[C@H](O)[C@@H](O)[C@H](O)[C@@H]1CO | inactive | – |
| NC(=NCCCCCCN=C(N)N=C(N)Nc1ccc(Cl)cc1)N=C(N)Nc1ccc(Cl)cc1 | inactive | – |
| CN(C)CCN1C(=O)c2cccc3cc(N)cc(c23)C1=O | inactive | – |
| COC1=C(OC)C(=O)C(CC=C(C)CCC=C(C)CCC=C(C)CCC=C(C)CCC=C(C)CCC=C(C)CCC=C(C)CCC=C(C)CCC=C(C)CCC=C(C)C)=C(C)C1=O | inactive | – |
| NC(=O)c1ncn([C@@H]2O[C@H](CO)[C@@H](O)[C@@H]2O)c1O | inactive | – |
